Source: PubChem BioAssay AID1159580 (chemical genetic matrix, 2015)
Several values for one entry are separate records, joined by “and”; a condition that tells them apart may be missing. Equal entries are not always repeated. The campaign covered roughly 5,500 compounds. About 2,000 (36%) were called active. Not shown: some 18% with an inconclusive outcome. Cut-off read from the data, not from the text of the source: active = normalized growth mostly below about 0.91 (no sharp cut-off); inconclusive = no clear call, values can overlap the other calls; inactive = mostly above about 0.92. Some of the results follow.

Assay: chemical genetic growth profiling, strain panel (AID 1159580);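 note: tested at 20 µM; growth read once vehicle control cultures reached saturation at 30 °C; 1 = growth at the plate median or of vehicle wells; lower values mean less growth of the strain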
Settings: S. cerevisiae deletion strains, growth OD

Measured: normalized growth

CC(=O)O[C@H]1C[C@@]2(C)[C@@H](C[C@@H](O)C3[C@]2(C)CC[C@H]2[C@H](C)[C@H](O)CC[C@]32C)/C1=C(/CCC=C(C)C)C(=O)O (stereo partly drawn)
inactive: locus YAL013W, strain DEP1, hits give low values 1.02 | locus YAL021C, strain ccr4, hits give low values 1.02 | locus YAL026C, strain drs2, hits give low values 1.01 | locus YAL030W, strain snc1, hits give low values 1.03 | locus YBL061C, strain skt5, hits give low values 1.04 | locus YBR009C, strain hhf1, hits give low values 1.02 | locus YBR021W, strain FUR4, hits give low values 1.04 | locus YBR023C, strain chs3, hits give low values 1.04 | locus YBR171W, strain sec66, hits give low values 1.01 | locus YBR229C, strain ROT2, hits give low values 1.01 | locus YBR231C, strain swc5, hits give low values 0.988 | locus YBR279W, strain paf1, hits give low values 1.03 | locus YCL011C, strain gbp2, hits give low values 1.01 | locus YCL016C, strain dcc1, hits give low values 1.05 | locus YCL029C, strain bik1, hits give low values 1.03 | locus YCL061C, strain MRC1, hits give low values 1.02 | locus YCL069W, strain vba3, hits give low values 1.01 | locus YCR088W, strain abp1, hits give low values 1.01 | locus YDL005C, strain med2, hits give low values 1.04 | locus YDL035C, strain GPR1, hits give low values 0.989 | locus YDL040C, strain nat1, hits give low values 1.02 | locus YDL074C, strain BRE1, hits give low values 1.03 | locus YDL101C, strain DUN1, hits give low values 1.01 | locus YDL134C, strain PPH21, hits give low values 1 | locus YDL185W, strain tfp1, hits give low values 1.01 | locus YDL192W, strain arf1, hits give low values 1.03 | locus YDR001C, strain nth1, hits give low values 1 | locus YDR069C, strain doa4, hits give low values 1.03 | locus YDR101C, strain arx1, hits give low values 1.02 | locus YDR137W, strain rgp1, hits give low values 1 | locus YDR150W, strain NUM1, hits give low values 1.02 | locus YDR159W, strain sac3, hits give low values 0.989 | locus YDR162C, strain NBP2, hits give low values 1 | locus YDR195W, strain ref2 1.03 | locus YDR297W, strain sur2, hits give low values 1.02 | locus YDR318W, strain mcm21, hits give low values 1.03 | locus YDR334W, strain swr1, hits give low values 1.02 | locus YDR335W, strain msn5, hits give low values 1.04 | locus YDR388W, hits give low values 1.04 | locus YDR392W, strain spt3, hits give low values 0.998 | locus YDR502C, strain sam2, hits give low values 1.04 | locus YEL003W, strain gim4, hits give low values 0.998 | locus YEL037C, strain rad23, hits give low values 1 | locus YEL061C, strain CIN8 (second series), hits give low values 1.01 | locus YEL061C, strain CIN8, hits give low values 1.01 | locus YER015W, strain faa2, hits give low values 1.03 | locus YER016W, strain bim1, hits give low values 1.01 | locus YER110C, hits give low values 1.02 | locus YER111C, strain swi4, hits give low values 1.03 | locus YER155C, strain BEM2 (second series), hits give low values 1.01 | locus YER155C, strain BEM2, hits give low values 1.01 | locus YER167W, strain BCK2, hits give low values 1.02 | locus YFR010W, strain ubp6, hits give low values 1.02 | locus YGL078C, strain dbp3, hits give low values 1.04 | locus YGL086W, strain mad1, hits give low values 1.01 | locus YGL167C, strain pmr1, hits give low values 1.02 | locus YGL173C, strain kem1, hits give low values 1.01 | locus YGL227W, strain vid30, hits give low values 1.01 | locus YGL240W, strain doc1, hits give low values 1.01 | locus YGL248W, strain PDE1, hits give low values 1.01 | locus YGL253W, strain hxk2, hits give low values 1.01 | locus YGR078C, strain PAC10, hits give low values 1.02 | locus YGR135W, strain pre9, hits give low values 1.06 | locus YGR229C, strain SMI1, hits give low values 1.02 | locus YGR252W, strain gcn5, hits give low values 1.02 | locus YHR013C, strain ard1, hits give low values 1.08 | locus YHR027C, strain rpn1, hits give low values 1.03 | locus YHR030C, strain SLT2, hits give low values 1.02 and 0.951 | locus YHR079C, strain IRE1 (second series), hits give low values 1.01 | locus YHR079C, strain IRE1, hits give low values 0.959 | locus YHR094C, strain hxt1, hits give low values 1.03 | locus YHR129C, strain ARP1, hits give low values 1.01 | locus YHR142W, strain chs7, hits give low values 1.04 | locus YHR200W, strain rpn10, hits give low values 1.05 | locus YIL066C, strain RNR3, hits give low values 1.01 | locus YIL073C, strain SPO22, hits give low values 1.03 | locus YIL125W, strain kgd1, hits give low values 1.03 | locus YIR030C, strain dcg1, hits give low values 1.04 | locus YJL092W, strain hpr5, hits give low values 1.01 | locus YJL095W, strain BCK1 (second series), hits give low values 1.03 | locus YJL095W, strain BCK1, hits give low values 1.03 and 0.977 | locus YJL115W, strain asf1, hits give low values 1.03 | locus YJL129C, strain trk1, hits give low values 1.03 | locus YJL134W, strain LCB3, hits give low values 1.01 | locus YJL154C, strain vps35, hits give low values 0.993 | locus YJL164C, strain tpk1, hits give low values 1.06 | locus YJL166W, strain qcr8, hits give low values 1.08 | locus YJL168C, strain set2, hits give low values 1.02
